# Results taken from publication PMC7862700, “An all-to-all approach to the identification of sequence-specific readers for epigenetic DNA modifications on cytosine”.
# Columns and labels:
# Experiment in all cases: DAPPL (digital affinity profiling via proximity ligation, sequencing); 10 mM Tris-HCl pH 7.5, 50 mM NaCl, 1 mM DTT, 4% glycerol, room temperature, 30 min; GST-TFs on glutathione beads, 16-mer random dsDNA library, 0.1% formaldehyde crosslink after washing; high values mean tight binding
# FLI1 = target: T1, FLI1 (Homo sapiens, UniProt Q01543 1-452); conditions: protein: recombinant; tags: N-terminal GST; dsDNA, one strand shown
# T1 sequence: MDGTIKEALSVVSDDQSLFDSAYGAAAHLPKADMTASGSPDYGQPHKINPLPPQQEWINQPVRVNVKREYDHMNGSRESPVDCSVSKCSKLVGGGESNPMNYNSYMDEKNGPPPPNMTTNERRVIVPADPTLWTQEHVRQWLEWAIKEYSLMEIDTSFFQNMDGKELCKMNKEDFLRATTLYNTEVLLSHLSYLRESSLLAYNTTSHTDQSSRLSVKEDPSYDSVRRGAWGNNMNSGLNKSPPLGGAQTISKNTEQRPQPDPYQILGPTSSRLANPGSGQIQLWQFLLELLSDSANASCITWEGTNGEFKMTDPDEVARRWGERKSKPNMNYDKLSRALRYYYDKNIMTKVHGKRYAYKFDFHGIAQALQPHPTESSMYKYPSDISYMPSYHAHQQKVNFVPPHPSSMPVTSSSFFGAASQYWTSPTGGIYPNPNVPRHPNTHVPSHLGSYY
# Procedure, shortened: (§1)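 Beads coated with glutathione captured GST-fused human transcription factors that had been expressed in yeast, and the factors were then given DNA barcodes and pooled with a tag-only sample. The pools were incubated with 200 nmole of a random double-stranded 16-mer DNA library in Tris/NaCl/DTT/glycerol buffer for 30 min at room temperature, washed, crosslinked with 0.1% formaldehyde and proximity-ligated with BsaI/T4 ligase at 37 °C for 1 h. PCR amplification and Illumina NextSeq500 sequencing came last. Binding signal is each hexamer's read frequency for a factor divided by its frequency for the tag-only sample.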
# ELK1 = target: T2, ELK1 (Homo sapiens, UniProt P19419 1-428); conditions: protein: recombinant; tags: N-terminal GST; dsDNA, one strand shown
# T2 sequence: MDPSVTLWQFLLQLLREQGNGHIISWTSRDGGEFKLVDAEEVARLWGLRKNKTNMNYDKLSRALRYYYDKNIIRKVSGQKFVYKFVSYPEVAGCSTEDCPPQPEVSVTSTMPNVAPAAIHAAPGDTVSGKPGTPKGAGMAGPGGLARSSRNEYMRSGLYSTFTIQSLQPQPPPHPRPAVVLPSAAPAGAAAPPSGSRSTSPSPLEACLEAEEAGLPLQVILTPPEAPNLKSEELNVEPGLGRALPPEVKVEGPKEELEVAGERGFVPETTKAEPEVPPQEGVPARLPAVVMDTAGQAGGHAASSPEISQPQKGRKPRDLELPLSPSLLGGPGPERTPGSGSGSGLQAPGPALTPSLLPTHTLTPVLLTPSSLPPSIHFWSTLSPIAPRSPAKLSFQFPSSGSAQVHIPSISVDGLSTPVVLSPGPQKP
# Procedure, shortened: as §1
# GABPA = target: T3, GABPA (Homo sapiens, UniProt Q06546 1-454); conditions: protein: recombinant; tags: N-terminal GST; dsDNA, one strand shown
# T3 sequence: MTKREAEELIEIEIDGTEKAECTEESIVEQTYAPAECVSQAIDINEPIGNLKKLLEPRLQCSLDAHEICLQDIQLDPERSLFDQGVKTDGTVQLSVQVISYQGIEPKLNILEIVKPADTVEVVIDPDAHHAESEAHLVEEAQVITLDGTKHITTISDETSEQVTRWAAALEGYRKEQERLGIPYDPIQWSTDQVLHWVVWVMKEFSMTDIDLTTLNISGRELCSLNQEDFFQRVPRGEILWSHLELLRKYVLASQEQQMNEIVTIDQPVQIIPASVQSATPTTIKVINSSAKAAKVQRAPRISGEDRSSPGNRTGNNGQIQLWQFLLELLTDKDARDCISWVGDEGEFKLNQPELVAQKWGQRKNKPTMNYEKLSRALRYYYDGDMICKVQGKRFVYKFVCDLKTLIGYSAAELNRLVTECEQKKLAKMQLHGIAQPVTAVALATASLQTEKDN
# Procedure, shortened: as §1
# ERG = target: T4, ERG (Homo sapiens, UniProt P11308 1-479); conditions: protein: recombinant; tags: N-terminal GST; dsDNA, one strand shown
# T4 sequence: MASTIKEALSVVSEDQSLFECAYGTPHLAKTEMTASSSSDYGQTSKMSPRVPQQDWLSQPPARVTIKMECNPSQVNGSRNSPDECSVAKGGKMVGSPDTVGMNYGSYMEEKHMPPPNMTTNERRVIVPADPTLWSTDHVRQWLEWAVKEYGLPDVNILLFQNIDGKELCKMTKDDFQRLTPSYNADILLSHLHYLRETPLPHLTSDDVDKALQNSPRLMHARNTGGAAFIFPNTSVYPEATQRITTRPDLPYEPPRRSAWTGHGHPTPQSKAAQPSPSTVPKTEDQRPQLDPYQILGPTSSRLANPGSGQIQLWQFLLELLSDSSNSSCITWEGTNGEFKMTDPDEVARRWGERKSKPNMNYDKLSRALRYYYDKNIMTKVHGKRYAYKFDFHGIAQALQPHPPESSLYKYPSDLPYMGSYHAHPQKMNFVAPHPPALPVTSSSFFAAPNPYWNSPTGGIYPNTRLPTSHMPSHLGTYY
# Procedure, shortened: as §1
# ELF1 = ELF1 (Homo sapiens, UniProt P32519 1-619); conditions: protein: recombinant; tags: N-terminal GST; dsDNA, one strand shown
# Sequence of ELF1 (P32519 whole entry): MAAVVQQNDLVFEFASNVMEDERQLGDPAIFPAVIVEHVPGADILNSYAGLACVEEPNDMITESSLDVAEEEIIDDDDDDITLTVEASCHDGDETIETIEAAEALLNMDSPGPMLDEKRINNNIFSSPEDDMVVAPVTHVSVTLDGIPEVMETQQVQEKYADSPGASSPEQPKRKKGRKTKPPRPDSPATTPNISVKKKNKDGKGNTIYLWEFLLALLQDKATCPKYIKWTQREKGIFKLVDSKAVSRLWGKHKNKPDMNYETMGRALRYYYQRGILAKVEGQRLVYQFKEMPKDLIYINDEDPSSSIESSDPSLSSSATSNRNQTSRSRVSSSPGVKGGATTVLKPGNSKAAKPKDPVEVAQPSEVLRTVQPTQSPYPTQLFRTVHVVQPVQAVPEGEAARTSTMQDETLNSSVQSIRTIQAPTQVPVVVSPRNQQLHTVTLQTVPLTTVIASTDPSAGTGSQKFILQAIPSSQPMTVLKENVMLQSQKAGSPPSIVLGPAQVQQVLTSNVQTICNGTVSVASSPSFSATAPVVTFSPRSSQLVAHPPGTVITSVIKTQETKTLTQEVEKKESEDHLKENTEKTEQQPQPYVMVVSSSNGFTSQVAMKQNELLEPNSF
# Procedure, shortened: as §1
# EHF = target: T5, EHF (Homo sapiens, UniProt Q9NZC4 1-300); conditions: protein: recombinant; tags: N-terminal GST; dsDNA, one strand shown
# T5 sequence: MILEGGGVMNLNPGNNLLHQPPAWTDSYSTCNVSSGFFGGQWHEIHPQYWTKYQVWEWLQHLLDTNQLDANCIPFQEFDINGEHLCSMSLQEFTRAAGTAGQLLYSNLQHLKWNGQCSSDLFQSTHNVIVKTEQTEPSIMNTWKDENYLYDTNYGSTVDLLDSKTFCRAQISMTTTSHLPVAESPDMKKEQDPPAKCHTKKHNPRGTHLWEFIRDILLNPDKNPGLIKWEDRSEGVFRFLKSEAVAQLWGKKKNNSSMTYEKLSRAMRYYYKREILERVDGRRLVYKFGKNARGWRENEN
# Procedure, shortened: as §1
# SPI1 = SPI1 (Homo sapiens, UniProt P17947 1-270); conditions: protein: recombinant; tags: N-terminal GST; dsDNA, one strand shown
# Procedure, shortened: as §1
# SPIB = SPIB (Homo sapiens, UniProt Q01892 1-262); conditions: protein: recombinant; tags: N-terminal GST; dsDNA, one strand shown
# Sequence of SPIB (Q01892 whole entry): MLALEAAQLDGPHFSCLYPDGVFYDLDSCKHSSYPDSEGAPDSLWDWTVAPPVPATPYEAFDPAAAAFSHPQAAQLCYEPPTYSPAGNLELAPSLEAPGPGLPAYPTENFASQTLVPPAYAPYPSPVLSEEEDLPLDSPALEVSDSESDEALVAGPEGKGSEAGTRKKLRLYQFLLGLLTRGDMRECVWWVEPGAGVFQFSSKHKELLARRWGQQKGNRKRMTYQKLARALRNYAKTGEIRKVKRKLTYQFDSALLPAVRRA
# Procedure, shortened: as §1
# ELK3 = target: T6, ELK3 (Homo sapiens, UniProt P41970 1-407); conditions: protein: recombinant; tags: N-terminal GST; dsDNA, one strand shown
# T6 sequence: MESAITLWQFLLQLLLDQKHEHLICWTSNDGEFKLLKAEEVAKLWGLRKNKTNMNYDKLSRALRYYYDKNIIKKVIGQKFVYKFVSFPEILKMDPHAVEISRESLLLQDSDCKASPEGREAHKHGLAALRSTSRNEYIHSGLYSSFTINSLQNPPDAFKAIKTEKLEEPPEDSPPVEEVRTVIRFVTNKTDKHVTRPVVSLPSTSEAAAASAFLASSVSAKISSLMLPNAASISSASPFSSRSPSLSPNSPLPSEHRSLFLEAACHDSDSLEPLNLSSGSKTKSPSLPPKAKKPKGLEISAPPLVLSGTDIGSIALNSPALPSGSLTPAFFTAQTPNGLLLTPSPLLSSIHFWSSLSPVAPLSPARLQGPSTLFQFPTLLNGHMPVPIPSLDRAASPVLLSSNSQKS
# Procedure, shortened: as §1
# FEV = target: T7, FEV (Homo sapiens, UniProt Q99581 1-238); conditions: protein: recombinant; tags: N-terminal GST; dsDNA, one strand shown
# T7 sequence: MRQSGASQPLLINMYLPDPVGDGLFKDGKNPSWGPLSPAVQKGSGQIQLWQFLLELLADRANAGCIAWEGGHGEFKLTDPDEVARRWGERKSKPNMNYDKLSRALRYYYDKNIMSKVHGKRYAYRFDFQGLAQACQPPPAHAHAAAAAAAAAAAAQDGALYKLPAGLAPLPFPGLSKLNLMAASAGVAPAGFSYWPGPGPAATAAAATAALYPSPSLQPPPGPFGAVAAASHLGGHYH
# Procedure, shortened: as §1
# ETV5 = ETV5 (Homo sapiens, UniProt P41161 1-510); conditions: protein: recombinant; tags: N-terminal GST; dsDNA, one strand shown
# Sequence of ETV5 (P41161 whole entry): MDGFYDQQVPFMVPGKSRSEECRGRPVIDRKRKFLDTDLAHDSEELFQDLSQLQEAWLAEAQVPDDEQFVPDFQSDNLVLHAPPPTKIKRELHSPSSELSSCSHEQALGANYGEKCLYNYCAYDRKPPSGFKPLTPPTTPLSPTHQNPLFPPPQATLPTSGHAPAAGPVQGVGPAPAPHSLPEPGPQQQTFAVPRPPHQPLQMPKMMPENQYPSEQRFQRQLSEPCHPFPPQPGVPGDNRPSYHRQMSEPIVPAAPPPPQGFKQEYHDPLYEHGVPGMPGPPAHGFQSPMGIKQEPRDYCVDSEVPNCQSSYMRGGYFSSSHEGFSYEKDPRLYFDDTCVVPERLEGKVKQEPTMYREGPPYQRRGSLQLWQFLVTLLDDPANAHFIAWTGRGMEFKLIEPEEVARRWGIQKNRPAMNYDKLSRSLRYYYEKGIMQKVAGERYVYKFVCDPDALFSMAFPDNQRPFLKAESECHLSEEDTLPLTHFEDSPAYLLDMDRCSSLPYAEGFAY
# Procedure, shortened: as §1
# HSF1 = HSF1 (Homo sapiens, UniProt Q00613 1-529); conditions: protein: recombinant; tags: N-terminal GST; chain copies: 3; dsDNA, one strand shown
# Sequence of HSF1 (Q00613 whole entry): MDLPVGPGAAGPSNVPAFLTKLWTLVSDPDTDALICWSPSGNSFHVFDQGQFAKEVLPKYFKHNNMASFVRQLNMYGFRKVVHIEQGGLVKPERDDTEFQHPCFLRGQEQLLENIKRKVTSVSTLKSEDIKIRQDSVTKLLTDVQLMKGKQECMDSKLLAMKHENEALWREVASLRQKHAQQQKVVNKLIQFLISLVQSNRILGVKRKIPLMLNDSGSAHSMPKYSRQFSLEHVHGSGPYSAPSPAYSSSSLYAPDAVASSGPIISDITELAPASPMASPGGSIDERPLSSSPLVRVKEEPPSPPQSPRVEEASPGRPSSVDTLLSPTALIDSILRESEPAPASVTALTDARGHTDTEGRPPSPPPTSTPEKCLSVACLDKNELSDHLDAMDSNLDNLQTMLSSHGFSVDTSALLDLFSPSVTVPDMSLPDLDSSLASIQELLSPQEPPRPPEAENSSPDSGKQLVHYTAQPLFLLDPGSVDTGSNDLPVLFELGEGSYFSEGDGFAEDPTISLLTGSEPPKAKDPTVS
# Procedure, shortened: as §1
# SPIC = target: T8, SPIC (Homo sapiens, UniProt Q8N5J4 1-248); conditions: protein: recombinant; tags: N-terminal GST; dsDNA, one strand shown
# T8 sequence: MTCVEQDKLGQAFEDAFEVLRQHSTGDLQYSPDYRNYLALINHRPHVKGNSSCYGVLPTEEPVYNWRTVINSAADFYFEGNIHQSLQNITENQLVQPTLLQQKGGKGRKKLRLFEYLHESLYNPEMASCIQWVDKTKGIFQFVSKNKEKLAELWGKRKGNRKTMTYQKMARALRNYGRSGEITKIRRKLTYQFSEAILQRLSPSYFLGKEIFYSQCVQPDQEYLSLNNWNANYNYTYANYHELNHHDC
# Procedure, shortened: as §1
# ELF4 = ELF4 (Homo sapiens, UniProt Q99607 1-663); conditions: protein: recombinant; tags: N-terminal GST; dsDNA, one strand shown
# Sequence of ELF4 (Q99607 whole entry): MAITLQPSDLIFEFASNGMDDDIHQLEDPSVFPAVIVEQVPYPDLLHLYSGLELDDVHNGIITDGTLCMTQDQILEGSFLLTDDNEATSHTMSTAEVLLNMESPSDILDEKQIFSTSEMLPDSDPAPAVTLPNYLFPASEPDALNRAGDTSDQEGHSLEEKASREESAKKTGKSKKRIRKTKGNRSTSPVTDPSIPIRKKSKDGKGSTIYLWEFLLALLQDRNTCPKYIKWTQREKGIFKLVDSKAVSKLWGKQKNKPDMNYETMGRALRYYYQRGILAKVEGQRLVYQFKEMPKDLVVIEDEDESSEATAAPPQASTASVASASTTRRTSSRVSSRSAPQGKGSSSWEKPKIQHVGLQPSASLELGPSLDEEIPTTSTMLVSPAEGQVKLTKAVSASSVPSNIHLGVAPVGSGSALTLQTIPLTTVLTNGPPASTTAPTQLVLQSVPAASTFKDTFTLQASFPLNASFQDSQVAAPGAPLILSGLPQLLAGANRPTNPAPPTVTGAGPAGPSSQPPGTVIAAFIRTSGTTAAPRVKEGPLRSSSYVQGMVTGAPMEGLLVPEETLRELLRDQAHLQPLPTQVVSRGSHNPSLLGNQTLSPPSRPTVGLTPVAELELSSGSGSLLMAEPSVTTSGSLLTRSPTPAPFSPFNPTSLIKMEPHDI
# Procedure, shortened: as §1
# ELK4 = target: T9, ELK4 (Homo sapiens, UniProt P28324-2 1-405); conditions: protein: recombinant; tags: N-terminal GST; dsDNA, one strand shown
# T9 sequence: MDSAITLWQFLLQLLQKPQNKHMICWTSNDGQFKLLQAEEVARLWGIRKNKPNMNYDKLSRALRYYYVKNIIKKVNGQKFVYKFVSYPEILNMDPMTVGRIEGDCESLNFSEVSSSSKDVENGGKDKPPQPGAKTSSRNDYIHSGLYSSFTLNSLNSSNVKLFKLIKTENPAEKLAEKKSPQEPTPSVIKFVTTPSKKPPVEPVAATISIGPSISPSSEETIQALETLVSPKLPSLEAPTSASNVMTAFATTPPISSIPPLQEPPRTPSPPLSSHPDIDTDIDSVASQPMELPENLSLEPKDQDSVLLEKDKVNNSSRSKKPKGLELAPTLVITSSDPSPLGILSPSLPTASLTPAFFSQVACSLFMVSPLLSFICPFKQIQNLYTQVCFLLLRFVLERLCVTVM
# Procedure, shortened: as §1
# ETV2 = target: T10, ETV2 (Homo sapiens, UniProt O00321 1-342); conditions: protein: recombinant; tags: N-terminal GST; dsDNA, one strand shown
# T10 sequence: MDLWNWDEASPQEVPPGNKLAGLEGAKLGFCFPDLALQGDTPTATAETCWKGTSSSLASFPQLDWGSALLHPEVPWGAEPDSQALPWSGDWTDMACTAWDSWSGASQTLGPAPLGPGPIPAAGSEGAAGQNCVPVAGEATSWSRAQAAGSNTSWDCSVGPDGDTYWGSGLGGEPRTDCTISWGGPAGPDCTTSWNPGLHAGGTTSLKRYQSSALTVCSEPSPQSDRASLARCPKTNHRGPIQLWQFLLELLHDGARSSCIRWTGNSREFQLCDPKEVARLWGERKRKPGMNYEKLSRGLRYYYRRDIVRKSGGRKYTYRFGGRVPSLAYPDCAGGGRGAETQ
# Procedure, shortened: as §1
# ELF3 = target: T11, ELF3 (Homo sapiens, UniProt P78545 1-371); conditions: protein: recombinant; tags: N-terminal GST; dsDNA, one strand shown
# T11 sequence: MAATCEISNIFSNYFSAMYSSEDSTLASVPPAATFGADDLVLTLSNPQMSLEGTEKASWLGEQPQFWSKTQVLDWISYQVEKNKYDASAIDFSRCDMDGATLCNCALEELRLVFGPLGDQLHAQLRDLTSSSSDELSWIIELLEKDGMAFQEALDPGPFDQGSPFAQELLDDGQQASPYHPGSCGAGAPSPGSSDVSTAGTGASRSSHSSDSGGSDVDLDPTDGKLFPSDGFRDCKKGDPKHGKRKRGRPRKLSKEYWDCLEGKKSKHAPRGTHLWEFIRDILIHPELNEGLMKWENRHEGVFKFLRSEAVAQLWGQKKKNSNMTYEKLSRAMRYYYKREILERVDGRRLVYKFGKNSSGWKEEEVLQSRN
# Procedure, shortened: as §1
# CRX = CRX (Homo sapiens, UniProt O43186 1-299); conditions: protein: recombinant; tags: N-terminal GST; dsDNA, one strand shown
# Sequence of CRX (O43186 whole entry): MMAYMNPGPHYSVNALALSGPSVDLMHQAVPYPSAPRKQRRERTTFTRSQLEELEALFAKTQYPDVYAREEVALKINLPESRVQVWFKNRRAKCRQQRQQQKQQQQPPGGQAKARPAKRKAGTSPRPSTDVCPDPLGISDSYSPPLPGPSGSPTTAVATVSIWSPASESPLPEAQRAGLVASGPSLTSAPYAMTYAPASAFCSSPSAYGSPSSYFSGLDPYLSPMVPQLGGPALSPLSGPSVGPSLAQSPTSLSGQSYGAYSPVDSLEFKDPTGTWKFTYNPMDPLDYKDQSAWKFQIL
# Procedure, shortened: as §1
# ETV1 = ETV1 (Homo sapiens, UniProt P50549 1-477); conditions: protein: recombinant; tags: N-terminal GST; dsDNA, one strand shown
# Sequence of ETV1 (P50549 whole entry): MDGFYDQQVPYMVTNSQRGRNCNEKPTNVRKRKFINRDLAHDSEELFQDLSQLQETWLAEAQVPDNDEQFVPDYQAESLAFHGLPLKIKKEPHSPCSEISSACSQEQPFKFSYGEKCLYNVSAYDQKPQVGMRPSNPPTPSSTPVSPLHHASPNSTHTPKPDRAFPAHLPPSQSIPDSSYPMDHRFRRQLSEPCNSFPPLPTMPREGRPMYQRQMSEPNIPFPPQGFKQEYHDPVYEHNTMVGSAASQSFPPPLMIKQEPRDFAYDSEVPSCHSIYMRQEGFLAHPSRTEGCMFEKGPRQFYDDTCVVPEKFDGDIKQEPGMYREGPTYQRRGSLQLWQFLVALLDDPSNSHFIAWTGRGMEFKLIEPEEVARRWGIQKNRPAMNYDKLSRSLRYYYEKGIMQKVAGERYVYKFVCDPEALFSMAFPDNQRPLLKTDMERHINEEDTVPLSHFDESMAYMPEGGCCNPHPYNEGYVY
# Procedure, shortened: as §1
sequence,measurement,setting,value
TGTTTT,binding signal,FLI1,"1.36 fold enrichment (6-mer frequency, TF over GST control)"
same,binding signal,ELK1,"1.32 fold enrichment (6-mer frequency, TF over GST control)"
same,binding signal,GABPA,"1.35 fold enrichment (6-mer frequency, TF over GST control)"
same,binding signal,ERG,"1.26 fold enrichment (6-mer frequency, TF over GST control)"
same,binding signal,ELF1,"1.34 fold enrichment (6-mer frequency, TF over GST control)"
same,binding signal,EHF,"1.35 fold enrichment (6-mer frequency, TF over GST control)"
same,binding signal,SPI1,"1.43 fold enrichment (6-mer frequency, TF over GST control)"
same,binding signal,SPIB,"1.3 fold enrichment (6-mer frequency, TF over GST control)"
same,binding signal,ELK3,"1.43 fold enrichment (6-mer frequency, TF over GST control)"
same,binding signal,FEV,"1.24 fold enrichment (6-mer frequency, TF over GST control)"
same,binding signal,ETV5,"1.42 fold enrichment (6-mer frequency, TF over GST control)"
same,binding signal,HSF1,"1.21 fold enrichment (6-mer frequency, TF over GST control)"
same,binding signal,SPIC,"1.36 fold enrichment (6-mer frequency, TF over GST control)"
same,binding signal,ELF4,"1.37 fold enrichment (6-mer frequency, TF over GST control)"
same,binding signal,ELK4,"1.35 fold enrichment (6-mer frequency, TF over GST control)"
same,binding signal,ETV2,"1.38 fold enrichment (6-mer frequency, TF over GST control)"
same,binding signal,ELF3,"1.33 fold enrichment (6-mer frequency, TF over GST control)"
same,binding signal,CRX,"1.23 fold enrichment (6-mer frequency, TF over GST control)"
same,binding signal,ETV1,"1.29 fold enrichment (6-mer frequency, TF over GST control)"
